Test results from ChEMBL document CHEMBL3988442, “University of Dundee, Small-Polar-MMV Screening Library” (2021).

Molecular target: T1, Methionyl-tRNA synthetase, putative (Leishmania donovani (strain BPK282A1)) (UniProt E9BF75)
T1 sequence (whole entry): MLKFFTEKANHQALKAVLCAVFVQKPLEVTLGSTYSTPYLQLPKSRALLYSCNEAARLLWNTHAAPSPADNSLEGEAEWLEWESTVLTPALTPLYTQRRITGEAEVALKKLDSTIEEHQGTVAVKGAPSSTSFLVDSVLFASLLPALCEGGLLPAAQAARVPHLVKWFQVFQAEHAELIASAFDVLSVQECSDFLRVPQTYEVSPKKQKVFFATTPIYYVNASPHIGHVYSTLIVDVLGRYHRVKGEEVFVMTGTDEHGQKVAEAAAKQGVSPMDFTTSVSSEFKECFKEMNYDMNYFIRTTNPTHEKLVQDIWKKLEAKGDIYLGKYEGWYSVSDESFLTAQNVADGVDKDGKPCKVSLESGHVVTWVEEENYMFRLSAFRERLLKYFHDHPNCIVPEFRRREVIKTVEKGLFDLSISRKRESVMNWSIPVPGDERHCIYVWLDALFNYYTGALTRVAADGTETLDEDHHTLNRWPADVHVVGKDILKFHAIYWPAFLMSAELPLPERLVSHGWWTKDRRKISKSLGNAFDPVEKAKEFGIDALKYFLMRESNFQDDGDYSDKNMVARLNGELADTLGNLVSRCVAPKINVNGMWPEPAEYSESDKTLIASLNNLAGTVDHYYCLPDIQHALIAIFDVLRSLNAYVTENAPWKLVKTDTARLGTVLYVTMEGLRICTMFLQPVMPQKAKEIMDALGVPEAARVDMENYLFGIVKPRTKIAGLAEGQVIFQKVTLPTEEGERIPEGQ
Test: Leishmania donovani Methionine tRNA synthetase (LdMetRS):v7. Dose response assay
Format: functional
Design: conc 80 nM, time 150 minutes

## COCCCNc1nc(Nc2ccc(F)c(F)c2)nc2c1cnn2C
BOTTOM 8.707474288, HILLSLOPE 1.018785888, MAX_EFFECT 82.18527316, TOP 91.55126405
  PXC50: 4.89
BOTTOM 8.755992534, HILLSLOPE 0.77848464, MAX_EFFECT 80.25751073, TOP 100.0
  PXC50: 4.77
BOTTOM -0.585436575, HILLSLOPE 0.774777818, MAX_EFFECT 86.07350097, TOP 105.947702
  PXC50: 4.83

## NC1CCN(C2CCN(c3ccc(-c4ccco4)cc3)CC2)CC1
MAX_EFFECT 34.50087566
  PXC50: < 4
MAX_EFFECT 44.89795918
  PXC50: < 4
MAX_EFFECT 51.44927536
  PXC50: < 4

## CCCCOC(=O)CNc1nc(Nc2ccc(F)c(F)c2)nc2c1cnn2C
MAX_EFFECT 18.05225653
  PXC50: < 4
MAX_EFFECT 18.45493562
  PXC50: < 4
MAX_EFFECT 25.28301887
  PXC50: < 4

## c1cc(-c2ccc3c(c2)CCC32CCN(c3nncs3)CC2)co1
BOTTOM 1.725579768, HILLSLOPE 1.730442881, MAX_EFFECT 81.97573657, TOP 100.0
  PXC50: 4.31
BOTTOM 2.845642281, HILLSLOPE 1.539467031, MAX_EFFECT 93.05555556, TOP 100.0
  PXC50: 4.55
BOTTOM 5.084669568, HILLSLOPE 1.629318142, MAX_EFFECT 90.60402685, TOP 100.0
  PXC50: 4.52

## C[C@H](CO)Nc1nc(Nc2ccc(F)c(F)c2)nc2c1cnn2C
BOTTOM 0.704945414, HILLSLOPE 0.848291247, MAX_EFFECT 90.56603774, TOP 99.28027428
  PXC50: 5.18
BOTTOM -2.01884568, HILLSLOPE 0.856610715, MAX_EFFECT 86.93586698, TOP 98.70470885
  PXC50: 5.08
BOTTOM -5.653457492, HILLSLOPE 0.743768618, MAX_EFFECT 93.13304721, TOP 109.1674954
  PXC50: 5.06

## CCc1[nH]c2c(CNc3cncc(C(=O)OC)n3)cc(C)cc2c1C
MAX_EFFECT 7.798960139
  PXC50: < 4
MAX_EFFECT 45.13888889
  PXC50: < 4
MAX_EFFECT 45.63758389
  PXC50: < 4

## NC(=O)c1cccnc1Nc1cccc(S(N)(=O)=O)c1
MAX_EFFECT 5.69259962
  PXC50: < 4
MAX_EFFECT 12.33480176
  PXC50: < 4
MAX_EFFECT 15.08264463
  PXC50: < 4

## CC1COc2ccccc2N1C(=O)CCc1cscn1 (stereo not drawn)
MAX_EFFECT 3.401360544
  PXC50: < 4
MAX_EFFECT 4.347826087
  PXC50: < 4
MAX_EFFECT 6.479859895
  PXC50: < 4

## CC(CO)Nc1nc(Nc2ccc(F)c(F)c2)nc2c1cnn2C (stereo not drawn)
BOTTOM 2.552520772, HILLSLOPE 1.745088914, MAX_EFFECT 107.6446281, TOP 100.0
  PXC50: 4.83
BOTTOM 8.006700064, HILLSLOPE 1.180035315, MAX_EFFECT 70.20872865, TOP 73.72941327
  PXC50: 5.16
BOTTOM -2.864211308, HILLSLOPE 1.095022811, MAX_EFFECT 93.83259912, TOP 100.0
  PXC50: 4.9

## Cc1cc(Nc2nc(NCCO)c3cnn(C)c3n2)cc(C(F)(F)F)c1
MAX_EFFECT 17.18061674
  PXC50: < 4
MAX_EFFECT 18.76208897
  PXC50: < 4
MAX_EFFECT 22.9338843
  PXC50: < 4

## NS(=O)(=O)c1cccnc1Nc1cc(F)cc(C(F)(F)F)c1
MAX_EFFECT 3.956834532
  PXC50: < 4
MAX_EFFECT 8.551068884
  PXC50: < 4
MAX_EFFECT 8.583690987
  PXC50: < 4

## Cn1ncc2c(NCC3CCCO3)nc(Nc3ccc(F)c(F)c3)nc21 (stereo not drawn)
BOTTOM 1.649824941, HILLSLOPE 0.742759749, MAX_EFFECT 82.45614035, TOP 99.7468185
  PXC50: 4.96
BOTTOM 4.130822452, HILLSLOPE 0.904236715, MAX_EFFECT 86.03773585, TOP 94.6325805
  PXC50: 4.99
BOTTOM 7.824180632, HILLSLOPE 1.170320257, MAX_EFFECT 82.95165394, TOP 90.00397209
  PXC50: 4.93

## Cc1cnn(CCNCc2c(C)nn(CCO)c2C)c1
MAX_EFFECT 2.721088435
  PXC50: < 4
MAX_EFFECT 5.072463768
  PXC50: < 4
MAX_EFFECT 8.23117338
  PXC50: < 4

## Cc1nc(Cc2ccc(F)cc2)cc(C2COCCN2)n1 (stereo not drawn)
BOTTOM 2.29407011, HILLSLOPE 1.165905826, MAX_EFFECT 59.72222222, TOP 100.0
  PXC50: 4.12
BOTTOM 7.218737982, HILLSLOPE 1.406075807, MAX_EFFECT 57.71812081, TOP 100.0
  PXC50: 4.05
MAX_EFFECT 41.7677643
  PXC50: < 4

## CNC(=O)CNc1nc(Nc2ccc(F)c(F)c2)nc2c1cnn2C
BOTTOM -2.014141631, HILLSLOPE 0.719425381, MAX_EFFECT 67.11798839, TOP 100.0
  PXC50: 4.45
BOTTOM -2.647341189, HILLSLOPE 0.864486673, MAX_EFFECT 64.80686695, TOP 100.0
  PXC50: 4.36
BOTTOM -5.796593818, HILLSLOPE 0.871793388, MAX_EFFECT 66.50831354, TOP 100.0
  PXC50: 4.35

## Cc1cnc(Nc2ccc(F)c(F)c2)nc1NCCO
BOTTOM 3.101896626, HILLSLOPE 0.807877595, MAX_EFFECT 79.29515419, TOP 94.15227944
  PXC50: 5.03
BOTTOM 5.769615282, HILLSLOPE 1.014209397, MAX_EFFECT 83.3655706, TOP 87.41572948
  PXC50: 5.22
BOTTOM -1.22519456, HILLSLOPE 0.709920628, MAX_EFFECT 85.74380165, TOP 105.2657083
  PXC50: 5

## Cc1cc(Nc2ccc(F)c(F)c2)nc(NCCO)n1
BOTTOM -0.152929864, HILLSLOPE 0.883857243, MAX_EFFECT 83.3655706, TOP 93.53791092
  PXC50: 5.04
BOTTOM -2.585097693, HILLSLOPE 0.96868989, MAX_EFFECT 84.50413223, TOP 95.81491094
  PXC50: 4.9
BOTTOM -4.028659836, HILLSLOPE 0.891804294, MAX_EFFECT 83.70044053, TOP 100.2402145
  PXC50: 4.82

## Cn1ncc2c(NCCO)nc(Nc3ccncc3)nc21
MAX_EFFECT 4.449648712
  PXC50: < 4
MAX_EFFECT 5.518763797
  PXC50: < 4
MAX_EFFECT -0.37037037
  PXC50: < 4

## Cn1ncc2c(NCCN)nc(Nc3ccc(F)c(F)c3)nc21
BOTTOM 0.911965316, HILLSLOPE 1.032464682, MAX_EFFECT 89.9543379, TOP 102.6852722
  PXC50: 4.79
BOTTOM 7.300924011, HILLSLOPE 0.949344895, MAX_EFFECT 92.59962049, TOP 105.5838005
  PXC50: 4.84
BOTTOM 8.334888852, HILLSLOPE 1.031126137, MAX_EFFECT 87.73584906, TOP 103.8891038
  PXC50: 4.68

## CCc1[nH]c2c(CNc3nc(C)cc(NC)n3)cc(C)cc2c1C
BOTTOM 0.67274626, HILLSLOPE 1.539733885, MAX_EFFECT 72.46376812, TOP 100.0
  PXC50: 4.25
BOTTOM -0.906983609, HILLSLOPE 1.456210781, MAX_EFFECT 70.06802721, TOP 103.3868667
  PXC50: 4.22
MAX_EFFECT 28.19614711
  PXC50: < 4

## NS(=O)(=O)c1cc(Cl)cc(Cl)c1
MAX_EFFECT 24.26470588
  PXC50: < 3
MAX_EFFECT 31.80778032
  PXC50: < 3
MAX_EFFECT 47.99235182
  PXC50: < 2.7
